{"source": "PubChem BioAssay (NCI)", "note": "This is part of a sample that, as a whole, favours compounds with a hit. Of some 79,000 tested, about 15% had one in any assay. A number with no mark means an inactive call. Activity calls are given as the source filed them. Rule as the data show it: active = growth inhibition above about 70%; inactive = the rest.", "data": [{"test": "NCI Yeast Anticancer Drug Screen. Data for the rad50EPP+ strain (AID 151);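 also: 0% = growth of vehicle-treated control cultures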", "conditions": "S. cerevisiae rad50 mutant strain, at 1.2 µM, active compounds read high", "procedure,_shortened": "(§1)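 Genetically defined yeast (rad50EPP+, DNA damage repair alteration) is grown with compound, and inhibition of growth is expressed relative to vehicle-treated controls.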", "units": {"growth inhibition": "%"}, "values": [{"smiles": "CNC(=O)OCc1c(COC(=O)NC)c(-c2ccc(Cl)cc2)n2c1CCC2", "growth inhibition": -21}, {"smiles": "CC(=O)OC1CC2C(C)(C)C(=O)C=C[C@]2(C)C2CCC3(C)C(=CCC3[C@H](CO)C[C@H](O)C(=O)C(C)(C)O)[C@]12C", "note": "(stereo partly specified)", "growth inhibition": -34}, {"smiles": "CCCCCCOC(=O)NCCOC(=O)Nc1ccccc1", "growth inhibition": 3}, {"smiles": "C[C](C)(C)[Ge]([O][Ge]([c]1ccccc1)[c]1ccccc1)([O][Ge]([c]1ccccc1)[c]1ccccc1)[C](C)(C)C", "growth inhibition": 0}, {"smiles": "CCc1c(Cl)c(C)cc(O)c1Cl", "growth inhibition": -27}, {"smiles": "Cc1nc(Nc2ccccc2[N+](=O)[O-])sc1C(=O)CC(=O)C(=O)Nc1c(C(C)C)cccc1C(C)C", "growth inhibition": 5}, {"smiles": "O=[N+]([O-])c1cccc2nc3ccccc3c(NCCCn3ccnc3[N+](=O)[O-])c12", "growth inhibition": 24}, {"smiles": "CCCCCCC(O)CNCc1ccnc2ccc(OC)cc12", "note": "(stereo unspecified)", "growth inhibition": 1}, {"smiles": "Cc1c2cccc(Sc3ccccc3)c2c2c3c(cccc13)[S+](c1ccccc1)C2", "note": "(stereo unspecified)", "growth inhibition": 4}, {"smiles": "C=C1CCC(O)C/C1=C/C=C1\\CCCC2(C)C1CCC2C(C)CCCC(C)C", "note": "(stereo unspecified)", "growth inhibition": -16}, {"smiles": "NC1=NNC2(C(N)=N1)c1ccccc1-c1ccccc12", "growth inhibition": 3}, {"smiles": "COc1cc2cc3c4cc(OC)c(OC)cc4cc[n+]3c(C)c2cc1OC", "growth inhibition": -18}, {"smiles": "COC(=O)NC1C(C)OC(OC2C/C=C(/C)C3C=CC4C(OC5CC(OC6CC(O)C(OC7CC(O)C(OC)C(C)O7)C(C)O6)C(O)C(C)O5)C(C)CC(C)C4C3(C)/C(O)=C3\\C(=O)OC4(CC(C)C(CO)=CC4/C=C\\2C)C3=O)CC1(C)[N+](=O)[O-]", "note": "(stereo unspecified)", "growth inhibition": 10}, {"smiles": "O=C1CSC(c2cccc(Cl)c2)N1c1ccc(-c2ccc(-n3c(-c4ccccc4)nc4ccccc4c3=O)cc2)cc1", "note": "(stereo unspecified)", "growth inhibition": -1}, {"smiles": "CCOC(=O)C(C(=O)OCC)=P(c1ccccc1)(c1ccccc1)c1ccccc1", "growth inhibition": -2}, {"smiles": "COc1ccc(N=CN(C)C)c(C)c1", "growth inhibition": -9}, {"smiles": "Cc1cc(S(=O)(=O)Nc2nnc3cnc4ccccc4n23)c(S)cc1Cl", "growth inhibition": -3}, {"smiles": "O=C(Oc1ccc2c(c1)CN(Cc1ccccc1)CO2)c1ccccc1", "growth inhibition": -4}, {"smiles": "CN(C)[C@@H]1C(=O)C(C(N)=O)=C(O)[C@@]2(O)C(=O)C3=C(O)c4c(O)cccc4C[C@H]3C[C@@H]12", "growth inhibition": -9}, {"smiles": "O=[N+]([O-])c1ccc2c(c1)/C(=N/N=C1c3ccccc3Cc3ccccc31)c1cc([N+](=O)[O-])cc([N+](=O)[O-])c1-2", "growth inhibition": -7}, {"smiles": "Cc1nc2c(Br)cc(Br)cc2c(=O)n1-c1ccccc1NC1OCC(O)C(O)C1O", "note": "(stereo unspecified)", "growth inhibition": 37}, {"smiles": "Cc1cc(N(CCOS(C)(=O)=O)CCOS(C)(=O)=O)ccc1C=Nc1ccc(-c2nc(Cc3ccccc3)sc2C)cc1", "growth inhibition": 1}]}, {"test": "NCI Yeast Anticancer Drug Screen. Data for the rad50EPP+ strain (AID 151)", "conditions": "S. cerevisiae rad50 mutant strain, at 3.7 µM, active compounds read high", "procedure,_shortened": "as §1", "values": [{"smiles": "O=C1/C(=C/c2ccccc2)CCCC1CN1CCCCC1", "note": "(stereo unspecified)", "growth inhibition": "-1%"}, {"smiles": "C#CCN(Cc1ccc2nc(N)[nH]c(=O)c2c1)c1ccc(C(=O)NC(CCC(=O)O)C(=O)O)cc1", "note": "(stereo unspecified)", "growth inhibition": "37%"}, {"smiles": "CCOC1(c2cccc([N+](=O)[O-])c2)c2ccccc2Oc2ccccc21", "growth inhibition": "2%"}, {"smiles": "O=C(O)CNC(=S)Nc1ccccc1", "growth inhibition": "-35%"}, {"smiles": "N/C(=N/N=C/c1cc(Br)cc(Br)c1O)NO", "growth inhibition": "-24%"}, {"smiles": "C[Si](C)(C)/C=C/CCNC(C#N)c1ccccc1", "note": "(stereo unspecified)", "growth inhibition": "-44%"}, {"smiles": "CCCCCCCCCCCCCCCCOP(=O)(O)OCC(N)C(=O)O", "note": "(stereo unspecified)", "growth inhibition": "-4%"}, {"smiles": "CC1=C(C(=O)NCc2ccccc2)C(c2ccccc2)C(C(=O)NCc2ccccc2)=C(C)N1", "growth inhibition": "-1%"}, {"smiles": "O=[N+]([O-])c1cc(S(=O)(=O)Nc2ccccc2)ccc1Nc1ccccc1", "growth inhibition": "2%"}, {"smiles": "COc1cc2ccnc(-c3c4ccccc4c(N)c4c(OC)c(OC)ccc34)c2cc1OC", "growth inhibition": "11%"}, {"smiles": "CCOC(=O)C(Br)C(Br)c1ccccc1Cl", "note": "(stereo unspecified)", "growth inhibition": "62%"}, {"smiles": "CCOC(=O)C1=C(C)NC(C)=C(C(=O)OCCNC(=O)c2ccc(N=[N+]=[N-])cc2)C1c1ccccc1C(F)(F)F", "note": "(stereo unspecified)", "growth inhibition": "0%"}, {"smiles": "Cc1cc(C)c(NC(=S)NC(=O)c2ccccc2)cc1C", "growth inhibition": "-41%"}, {"smiles": "CNCCCNc1c2ccccc2nc2cccc([N+](=O)[O-])c12", "growth inhibition": "89% (active)"}, {"smiles": "COc1c(O)c(C=O)c(Br)c(C=O)c1O", "growth inhibition": "43%"}, {"smiles": "Cc1c(C)c(C)c(CSC(=N)N)c(C)c1C", "growth inhibition": "-53%"}, {"smiles": "O=C(CSC(=S)N1CCCCC1)Nc1nc2c(s1)CCCC2", "growth inhibition": "31%"}, {"smiles": "CNC(=O)OCc1c(COC(=O)NC)c(-c2ccc(Cl)cc2)n2c1CCC2", "growth inhibition": "-23%"}, {"smiles": "CC(=O)OC1CC2C(C)(C)C(=O)C=C[C@]2(C)C2CCC3(C)C(=CCC3[C@H](CO)C[C@H](O)C(=O)C(C)(C)O)[C@]12C", "note": "(stereo partly specified)", "growth inhibition": "-35%"}, {"smiles": "CCCCCCOC(=O)NCCOC(=O)Nc1ccccc1", "growth inhibition": "6%"}, {"smiles": "C[C](C)(C)[Ge]([O][Ge]([c]1ccccc1)[c]1ccccc1)([O][Ge]([c]1ccccc1)[c]1ccccc1)[C](C)(C)C", "growth inhibition": "5%"}, {"smiles": "CCc1c(Cl)c(C)cc(O)c1Cl", "growth inhibition": "-13%"}, {"smiles": "Cc1nc(Nc2ccccc2[N+](=O)[O-])sc1C(=O)CC(=O)C(=O)Nc1c(C(C)C)cccc1C(C)C", "growth inhibition": "17%"}, {"smiles": "O=[N+]([O-])c1cccc2nc3ccccc3c(NCCCn3ccnc3[N+](=O)[O-])c12", "growth inhibition": "37%"}, {"smiles": "CCCCCCC(O)CNCc1ccnc2ccc(OC)cc12", "note": "(stereo unspecified)", "growth inhibition": "2%"}, {"smiles": "Cc1c2cccc(Sc3ccccc3)c2c2c3c(cccc13)[S+](c1ccccc1)C2", "note": "(stereo unspecified)", "growth inhibition": "12%"}, {"smiles": "C=C1CCC(O)C/C1=C/C=C1\\CCCC2(C)C1CCC2C(C)CCCC(C)C", "note": "(stereo unspecified)", "growth inhibition": "-20%"}, {"smiles": "NC1=NNC2(C(N)=N1)c1ccccc1-c1ccccc12", "growth inhibition": "7%"}, {"smiles": "COc1cc2cc3c4cc(OC)c(OC)cc4cc[n+]3c(C)c2cc1OC", "growth inhibition": "-17%"}, {"smiles": "COC(=O)NC1C(C)OC(OC2C/C=C(/C)C3C=CC4C(OC5CC(OC6CC(O)C(OC7CC(O)C(OC)C(C)O7)C(C)O6)C(O)C(C)O5)C(C)CC(C)C4C3(C)/C(O)=C3\\C(=O)OC4(CC(C)C(CO)=CC4/C=C\\2C)C3=O)CC1(C)[N+](=O)[O-]", "note": "(stereo unspecified)", "growth inhibition": "8%"}, {"smiles": "O=C1CSC(c2cccc(Cl)c2)N1c1ccc(-c2ccc(-n3c(-c4ccccc4)nc4ccccc4c3=O)cc2)cc1", "note": "(stereo unspecified)", "growth inhibition": "4%"}, {"smiles": "CCOC(=O)C(C(=O)OCC)=P(c1ccccc1)(c1ccccc1)c1ccccc1", "growth inhibition": "-3%"}, {"smiles": "COc1ccc(N=CN(C)C)c(C)c1", "growth inhibition": "-62%"}, {"smiles": "Cc1cc(S(=O)(=O)Nc2nnc3cnc4ccccc4n23)c(S)cc1Cl", "growth inhibition": "-16%"}, {"smiles": "O=C(Oc1ccc2c(c1)CN(Cc1ccccc1)CO2)c1ccccc1", "growth inhibition": "-3%"}, {"smiles": "CN(C)[C@@H]1C(=O)C(C(N)=O)=C(O)[C@@]2(O)C(=O)C3=C(O)c4c(O)cccc4C[C@H]3C[C@@H]12", "growth inhibition": "-8%"}, {"smiles": "O=[N+]([O-])c1ccc2c(c1)/C(=N/N=C1c3ccccc3Cc3ccccc31)c1cc([N+](=O)[O-])cc([N+](=O)[O-])c1-2", "growth inhibition": "86% (active)"}, {"smiles": "Cc1nc2c(Br)cc(Br)cc2c(=O)n1-c1ccccc1NC1OCC(O)C(O)C1O", "note": "(stereo unspecified)", "growth inhibition": "36%"}, {"smiles": "Cc1cc(N(CCOS(C)(=O)=O)CCOS(C)(=O)=O)ccc1C=Nc1ccc(-c2nc(Cc3ccccc3)sc2C)cc1", "growth inhibition": "-19%"}]}]}
